The text below walks through data of ChEMBL document CHEMBL4888484, “Replenishing the malaria drug discovery pipeline: Screening and hit evaluation of the MMV Hit Generation Library 1 (HGL1) against asexual blood stage Plasmodium falciparum ,using a nano luciferase reporter read-out” (2022).

Screen size: about 150,000 compounds; about 540 (0.36%) showed an effect of 50% or more. The full list was thinned out, with strong results kept by preference.

In general, % Inhibition refers to the relative decrease from the control value, in per cent.

This assay has as its system Plasmodium falciparum. Description: Primary screen in NF54 nanoGlo assay, in single point, at 2uM, 72h; a lower Z score goes with more inhibition. Type of assay: functional, Erythrocyte. The note with it: timepoint 72 hour.
For `O=C(COc1ccccc1)N1CCCCC[C@@H]1CN1CCCC1`, the “% Inhibition” value is listed as 1% and the Z score amounted to -0.2.

On to `CC(=O)N(C1CCN(Cc2ccccc2)CC1)C1(C(=O)Nc2ccc3[nH]ccc3c2)CCN(C)CC1`, for which the “% Inhibition” value is 92% and the Z score is listed as -11.04.

For the molecule `O=C(CNc1ccc(Cl)c(F)c1)N1CCC2(CC1)OCCO2`, the “% Inhibition” value was determined as 28% and the Z score is reported as -3.19.

With `COc1cccc(CNC(=O)N2CC[C@@H]3CCN(C)C[C@@H]32)n1`, the “% Inhibition” value came to 88% and the Z score is 0.42.

As for `O=C(c1ccccc1)c1cc(Cl)ccc1NC(=O)C1CCN(C(=O)c2ccco2)CC1`, the “% Inhibition” value is recorded as 1% and the Z score is -0.14.

On to `c1cc(N2CC[C@@]3(CCCNC3)C2)c2sccc2n1`, for which the “% Inhibition” value is recorded as 98% and the Z score is -16.03.

Consider `O=C(c1ccncc1F)N1C[C@H]2CC[C@@H](C1)N(CC1CC1)C2`, for which the “% Inhibition” value is listed as 2% and the Z score was -0.29.

With `O=C(Cc1ccc(O)c(F)c1)N1C[C@H]2c3ccccc3OC[C@@]2(C(=O)O)C1`, the “% Inhibition” value was -2% and the Z score is reported as 0.24.

Turning to `CCC(CC)c1cc([C@H]2CN3CC[C@H]2C[C@@H]3CO)nc(-c2ccncc2)n1`, the “% Inhibition” value is on record as 25% and the Z score was -2.22.

Consider `Cc1ncsc1CN1C[C@@H]2CC[C@H]1CN(Cc1c(C)noc1C)C2`, for which the “% Inhibition” value is recorded as -5% and the Z score worked out at 0.89.

Consider `CN1CCN(CC(=O)N2CCC3(CC2)OCCO3)c2ccc(Cl)cc21`, for which the “% Inhibition” value was -13% and the Z score is reported as 2.46.

Take `COc1ccc2c(c1)OC[C@@]1(C(=O)O)CN(CCC(F)(F)F)C[C@@H]21`: the “% Inhibition” value is on record as 3% and the Z score is -0.33.

Turning to `Cc1cc(C(=O)NC2CC2)nn1[C@@H](C)C1CC1`, the “% Inhibition” value was determined as -5% and the Z score is 0.91.

On to `CN1CCC[C@@]2(CCN(c3ccncc3C3CC3)C2)C1`, for which the “% Inhibition” value is 0% and the Z score was 0.05.

For the molecule `CN(C)c1ccnc(N2C[C@@H](c3ccc4c(c3)OCO4)[C@@H]3[C@H]2C2CCN3CC2)n1`, the “% Inhibition” value is -7% and the Z score was found to be 0.91.

Consider `C=CCCC(CN1C[C@H]2CC=CC[C@H]2C1)Oc1ccnc(C)n1` (some centres undefined), for which the “% Inhibition” value was 3% and the Z score is -0.6.

As to `C[C@]1(c2ccccc2Cl)NC(=O)N(CC(=O)Nc2ccc(Cl)cc2C(=O)c2ccccc2)C1=O`, the “% Inhibition” value was -1% and the Z score came to 0.1.

As to `Cc1cnc(N2C[C@H]3CN(C)C[C@H]3C2)c(Br)c1`, the “% Inhibition” value is -1% and the Z score was 0.19.

On to `c1cc2c(c(-c3cnccn3)c1)CCNC2`, for which the “% Inhibition” value is given as -4% and the Z score was found to be 0.84.

For the molecule `CCCS(=O)(=O)Nc1ccc(=O)n2c1[C@@H]1C[C@@H](CN(C(=O)Nc3ccc(F)cc3)C1)C2`, the “% Inhibition” value is listed as 27% and the Z score turned out to be -3.06.

Consider `CCOc1ccccc1NC(=O)c1ccc2oc(=O)n(Cc3ccc(F)cc3)c2c1`, for which the “% Inhibition” value was 2% and the Z score is given as -0.31.

In the case of `O=c1ccc(-c2cncnc2)c2n1C[C@H]1C[C@@H]2CN(S(=O)(=O)c2ccccc2)C1`, the “% Inhibition” value is reported as -11% and the Z score is reported as 1.78.

Regarding `CN1CC[C@@]2(CCCN(c3ccncc3F)C2)C1`, the “% Inhibition” value was -8% and the Z score stood at 0.76.

On to `CC1CCCC2CCCN(Cc3nc4c(cnn4C)c(=O)[nH]3)C12` (centres undefined), for which the “% Inhibition” value is -8% and the Z score is listed as 0.94.

On to `C=CCCC(CN1C[C@H]2CC=CC[C@H]2C1)Oc1ncc(F)cn1` (some centres undefined), for which the “% Inhibition” value is 75% and the Z score is on record as -13.95.

`CC(Cc1ccccc1Br)NC(C)c1cccnc1` (centres undefined): the “% Inhibition” value is recorded as 2% and the Z score is -0.27.

Turning to `CCCCOc1ncccc1CNC(=O)C1CN2CCCC2CO1` (centres undefined), the “% Inhibition” value was -1% and the Z score was found to be 0.09.

With `C[C@@H](Cc1ccccc1F)NCC1(CO)CCCC1`, the “% Inhibition” value was -3% and the Z score was 0.57.

Take `CCC(=O)Nc1ccc(C)c(NC(=O)C2(c3ccccc3)CCN(C)CC2)c1`: the “% Inhibition” value was found to be -9% and the Z score is recorded as 1.09.

Consider `C=CCCC(CN1C[C@H]2CC=CC[C@H]2C1)Oc1ncccn1` (some centres undefined), for which the “% Inhibition” value is recorded as -8% and the Z score was determined as 1.33.

With `CCCS(=O)(=O)NC[C@H]1C[C@@H]2CCN1C[C@@H]2c1cc(C(CC)CC)nc(-c2ccncc2)n1`, the “% Inhibition” value is 35% and the Z score came to -3.34.

As for `Cc1cc(C(=O)NC2CC(C)n3ccnc32)nn1C(C)C` (centres undefined), the “% Inhibition” value came to 62% and the Z score is on record as -7.62.

`c1ccc2c(CN3CCCCCC3)c[nH]c2c1`: the “% Inhibition” value is on record as 5% and the Z score was -0.53.

For the molecule `N#Cc1ccc(N[C@H]2CCN(C3CCOCC3)C2=O)cc1C(F)(F)F`, the “% Inhibition” value is given as 1% and the Z score is -0.05.

`CC(C)c1ncc(C(=O)N[C@H]2CN3CCC2CC3)cn1`: the “% Inhibition” value was 2% and the Z score is -0.19.

Turning to `C#CCN(C)C[C@H]1C[N@@]2CC[C@H]1C[C@@H]2CNC(=O)c1ccccc1`, the “% Inhibition” value came to 33% and the Z score is given as -3.75.

For the molecule `CN1CC[C@]2(CCN(c3ccnc4ccsc34)C2)C1`, the “% Inhibition” value came out at 98% and the Z score is -10.65.

Turning to `CC(NC[C@H](C)O)C(C)(C)c1ccc(F)cc1` (some centres undefined), the “% Inhibition” value is on record as -3% and the Z score is listed as 0.44.

`CCOc1ccc(NC(=O)CN2CC=C(c3cnn(C)c3)CC2)cc1`: the “% Inhibition” value is -9% and the Z score is given as 0.93.

For `CN1CCN2c3cccc(Cl)c3CC3(C(=O)NC(=O)N(c4ccc(F)cc4)C3=O)C2C1` (centres undefined), the “% Inhibition” value is 4% and the Z score is reported as -0.49.

For the molecule `COc1ccc(-c2csc(-n3cc(C4=CCN(CCO)CC4)cn3)n2)cc1`, the “% Inhibition” value turned out to be 50% and the Z score is on record as -5.49.

Consider `Cc1oncc1C(=O)N1C[C@H](c2cc(F)cc(F)c2)[C@@H]2[C@H]1C1CCN2CC1`, for which the “% Inhibition” value was determined as -4% and the Z score was 0.74.
